Results from the supplement of paper PMC4466140.

Columns and labels:
Assay in all cases: SPOT peptide array binding signal intensity (averaged, normalized) (arbitrary units (background-subtracted, floor 0; scale differs between SH3 domains)); higher = stronger binding of the SH3 domain to the peptide
AgAbp1 = target: AgAbp1
Procedure, shortened: (§1)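 GST-fused SH3 domains from four yeast species were expressed in E. coli BL21(DE3), purified on glutathione Sepharose and incubated at 10 μg/ml overnight at 4°C in TBS-based blocking buffer on cellulose membranes carrying synthetic 15-mer peptides, with cysteines replaced by serines. Bound protein was detected with anti-GST antibody, an HRP anti-mouse secondary and luminol, then imaged and quantified with Genespotter. Binding signal is the normalized, background-subtracted spot intensity averaged over replicates, in arbitrary units that differ between domains.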

AgBbc1 = target: AgBbc1
Procedure, shortened: as §1

AgBem1-D1 = target: AgBem1-D1
Procedure, shortened: as §1

AgBzz1-D1 = target: AgBzz1-D1
Procedure, shortened: as §1

AgBzz1-D2 = target: AgBzz1-D2
Procedure, shortened: as §1

AgCyk3 = target: AgCyk3
Procedure, shortened: as §1

AgFus1 = target: AgFus1
Procedure, shortened: as §1

AgHof1 = target: AgHof1
Procedure, shortened: as §1

AgHse1 = target: AgHse1
Procedure, shortened: as §1

AgLsb1 = target: AgLsb1
Procedure, shortened: as §1

AgLsb4 = target: AgLsb4
Procedure, shortened: as §1

AgMyo5 = target: AgMyo5
Procedure, shortened: as §1

AgNbp2 = target: AgNbp2
Procedure, shortened: as §1

AgRvs167 = target: AgRvs167
Procedure, shortened: as §1

AgSho1 = target: AgSho1
Procedure, shortened: as §1

AgSla1-D1-D2 = target: AgSla1-D1-D2
Procedure, shortened: as §1

AgSla1-D3 = target: AgSla1-D3
Procedure, shortened: as §1

CaAbp1-D1 = target: CaAbp1-D1
Procedure, shortened: as §1

CaAbp1-D2 = target: CaAbp1-D2
Procedure, shortened: as §1

CaBbc1 = target: CaBbc1
Procedure, shortened: as §1

CaBem1-D1 = target: CaBem1-D1
Procedure, shortened: as §1

CaBzz1-D1 = target: CaBzz1-D1
Procedure, shortened: as §1

CaBzz1-D2 = target: CaBzz1-D2
Procedure, shortened: as §1

CaCyk3 = target: CaCyk3
Procedure, shortened: as §1

CaFus1 = target: CaFus1
Procedure, shortened: as §1

CaHof1 = target: CaHof1
Procedure, shortened: as §1

CaHse1 = target: CaHse1
Procedure, shortened: as §1

CaLsb1 = target: CaLsb1
Procedure, shortened: as §1

CaLsb4 = target: CaLsb4
Procedure, shortened: as §1

CaMyo5 = target: CaMyo5
Procedure, shortened: as §1

CaNbp2 = target: CaNbp2
Procedure, shortened: as §1

CaRvs167 = target: CaRvs167
Procedure, shortened: as §1

CaRvs167-3 = target: CaRvs167-3
Procedure, shortened: as §1

CaSho1 = target: CaSho1
Procedure, shortened: as §1

CaSla1-D1-D2 = target: CaSla1-D1-D2
Procedure, shortened: as §1

CaSla1-D3 = target: CaSla1-D3
Procedure, shortened: as §1

ScAbp1 = target: ScAbp1
Procedure, shortened: as §1

ScBbc1 = target: ScBbc1
Procedure, shortened: as §1

ScBem1-D1 = target: ScBem1-D1
Procedure, shortened: as §1

ScBzz1-D1 = target: ScBzz1-D1
Procedure, shortened: as §1

ScBzz1-D2 = target: ScBzz1-D2
Procedure, shortened: as §1

ScCyk3 = target: ScCyk3
Procedure, shortened: as §1

ScFus1 = target: ScFus1
Procedure, shortened: as §1

ScHof1 = target: ScHof1
Procedure, shortened: as §1

ScHse1 = target: ScHse1
Procedure, shortened: as §1

ScLsb1 = target: ScLsb1
Procedure, shortened: as §1

ScLsb2 = target: ScLsb2
Procedure, shortened: as §1

ScLsb3 = target: ScLsb3
Procedure, shortened: as §1

ScLsb4 = target: ScLsb4
Procedure, shortened: as §1

ScMyo3 = target: ScMyo3
Procedure, shortened: as §1

ScMyo5 = target: ScMyo5
Procedure, shortened: as §1

ScNbp2 = target: ScNbp2
Procedure, shortened: as §1

ScPex13 = target: ScPex13
Procedure, shortened: as §1

ScRvs167 = target: ScRvs167
Procedure, shortened: as §1

ScSho1 = target: ScSho1
Procedure, shortened: as §1

ScSla1-D1-D2 = target: ScSla1-D1-D2
Procedure, shortened: as §1

ScSla1-D3 = target: ScSla1-D3
Procedure, shortened: as §1

SpAbp1-D1 = target: SpAbp1-D1
Procedure, shortened: as §1

SpBbc1 = target: SpBbc1
Procedure, shortened: as §1

SpBzz1-D1 = target: SpBzz1-D1
Procedure, shortened: as §1

SpBzz1-D2 = target: SpBzz1-D2
Procedure, shortened: as §1

SpCyk3 = target: SpCyk3
Procedure, shortened: as §1

SpHof1 = target: SpHof1
Procedure, shortened: as §1

SpHof1-2 = target: SpHof1-2
Procedure, shortened: as §1

SpHof1-3 = target: SpHof1-3
Procedure, shortened: as §1

SpHse1 = target: SpHse1
Procedure, shortened: as §1

SpLsb1 = target: SpLsb1
Procedure, shortened: as §1

SpLsb4 = target: SpLsb4
Procedure, shortened: as §1

SpMyo1 = target: SpMyo1
Procedure, shortened: as §1

SpNbp2 = target: SpNbp2
Procedure, shortened: as §1

SpPex13 = target: SpPex13
Procedure, shortened: as §1

SpRvs167 = target: SpRvs167
Procedure, shortened: as §1

SpSla1-D1-D2 = target: SpSla1-D1-D2
Procedure, shortened: as §1

SpSla1-D3 = target: SpSla1-D3
Procedure, shortened: as §1

B1: unnamed (peptide)
chain: ISRRRLPVIMHRLKM
SPOT peptide array binding signal intensity (AgAbp1): 138 | SPOT peptide array binding signal intensity (AgBbc1): 16.2 | SPOT peptide array binding signal intensity (AgBem1-D1): 66 | SPOT peptide array binding signal intensity (AgBzz1-D1): 49.5 | SPOT peptide array binding signal intensity (AgBzz1-D2): 14 | SPOT peptide array binding signal intensity (AgCyk3): 1 | SPOT peptide array binding signal intensity (AgFus1): 423 | SPOT peptide array binding signal intensity (AgHof1): 6.5 | SPOT peptide array binding signal intensity (AgHse1): 1310 | SPOT peptide array binding signal intensity (AgLsb1): 2.75 | SPOT peptide array binding signal intensity (AgLsb4): 40 | SPOT peptide array binding signal intensity (AgMyo5): 0.25 | SPOT peptide array binding signal intensity (AgNbp2): 303 | SPOT peptide array binding signal intensity (AgRvs167): 16.5 | SPOT peptide array binding signal intensity (AgSho1): 240 | SPOT peptide array binding signal intensity (AgSla1-D1-D2): 158 | SPOT peptide array binding signal intensity (AgSla1-D3): 9.5 | SPOT peptide array binding signal intensity (CaAbp1-D1): 617 | SPOT peptide array binding signal intensity (CaAbp1-D2): 645 | SPOT peptide array binding signal intensity (CaBbc1): 142 | SPOT peptide array binding signal intensity (CaBem1-D1): 102 | SPOT peptide array binding signal intensity (CaBzz1-D1): 49 | SPOT peptide array binding signal intensity (CaBzz1-D2): 42.5 | SPOT peptide array binding signal intensity (CaCyk3): 36 | SPOT peptide array binding signal intensity (CaFus1): 542 | SPOT peptide array binding signal intensity (CaHof1): 1 | SPOT peptide array binding signal intensity (CaHse1): 61 | SPOT peptide array binding signal intensity (CaLsb1): ≤ 0 | SPOT peptide array binding signal intensity (CaLsb4): 177 | SPOT peptide array binding signal intensity (CaMyo5): 0.5 | SPOT peptide array binding signal intensity (CaNbp2): 812 | SPOT peptide array binding signal intensity (CaRvs167): 42.3 | SPOT peptide array binding signal intensity (CaRvs167-3): 153 | SPOT peptide array binding signal intensity (CaSho1): 738 | SPOT peptide array binding signal intensity (CaSla1-D1-D2): 386 | SPOT peptide array binding signal intensity (CaSla1-D3): 99.8 | SPOT peptide array binding signal intensity (ScAbp1): 150 | SPOT peptide array binding signal intensity (ScBbc1): 10.5 | SPOT peptide array binding signal intensity (ScBem1-D1): 23 | SPOT peptide array binding signal intensity (ScBzz1-D1): 8.5 | SPOT peptide array binding signal intensity (ScBzz1-D2): 9 | SPOT peptide array binding signal intensity (ScCyk3): 49 | SPOT peptide array binding signal intensity (ScFus1): 516 | SPOT peptide array binding signal intensity (ScHof1): 1 | SPOT peptide array binding signal intensity (ScHse1): 1390 | SPOT peptide array binding signal intensity (ScLsb1): 32.5 | SPOT peptide array binding signal intensity (ScLsb2): 2 | SPOT peptide array binding signal intensity (ScLsb3): 1300 | SPOT peptide array binding signal intensity (ScLsb4): 42 | SPOT peptide array binding signal intensity (ScMyo3): ≤ 0 | SPOT peptide array binding signal intensity (ScMyo5): ≤ 0 | SPOT peptide array binding signal intensity (ScNbp2): 485 | SPOT peptide array binding signal intensity (ScPex13): 18 | SPOT peptide array binding signal intensity (ScRvs167): 216 | SPOT peptide array binding signal intensity (ScSho1): 1520 | SPOT peptide array binding signal intensity (ScSla1-D1-D2): 222 | SPOT peptide array binding signal intensity (ScSla1-D3): 70.5 | SPOT peptide array binding signal intensity (SpAbp1-D1): 714 | SPOT peptide array binding signal intensity (SpBbc1): 0.5 | SPOT peptide array binding signal intensity (SpBzz1-D1): 124 | SPOT peptide array binding signal intensity (SpBzz1-D2): 0.5 | SPOT peptide array binding signal intensity (SpCyk3): 16 | SPOT peptide array binding signal intensity (SpHof1): 285 | SPOT peptide array binding signal intensity (SpHof1-2): 101 | SPOT peptide array binding signal intensity (SpHof1-3): 618 | SPOT peptide array binding signal intensity (SpHse1): 690 | SPOT peptide array binding signal intensity (SpLsb1): 1.5 | SPOT peptide array binding signal intensity (SpLsb4): 484 | SPOT peptide array binding signal intensity (SpMyo1): 2.5 | SPOT peptide array binding signal intensity (SpNbp2): 437 | SPOT peptide array binding signal intensity (SpPex13): 22 | SPOT peptide array binding signal intensity (SpRvs167): 159 | SPOT peptide array binding signal intensity (SpSla1-D1-D2): 14 | SPOT peptide array binding signal intensity (SpSla1-D3): 18.5
